Test results published in PubChem BioAssay (EPA / NIEHS).
Results filed as inconclusive are left out. Calls of active or inactive are those of the source. How the source made its calls, unless noted: active means hit-call score of the fitted dose curve at least 0.9, where 1 is the maximum; inactive means score below 0.9.

Columns and labels:
[1] = read-out: matrix metalloproteinase-3 (MMP3), MMP3 (gene 4314); experiment: LTEA_HepaRG_MMP3: Life Technologies and Expression Analysis (LTEA) Assay for matrix metalloproteinase-3 (MMP3) using HepaRG (AID 2283519); conditions: mRNA level, 48 h; actives raise or lower the signal
In short: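 Differentiated human HepaRG cells, plated 48 h on collagen I, were exposed in duplicate for 48 h in serum-free induction medium to eight half-log concentrations up to 100 uM in 0.5% DMSO. MMP3 mRNA was quantified by TaqMan qRT-PCR, normalised to ACTB, GAPDH and POLR2A.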

[2] = read-out: Paternally Expressed 10 (PEG10), PEG10 (gene 23089); experiment: LTEA_HepaRG_PEG10: Life Technologies and Expression Analysis (LTEA) Assay for Paternally Expressed 10 (PEG10) using HepaRG (AID 2283520); conditions: mRNA level, 48 h; actives raise or lower the signal;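 on AC50: PEG10 transcript by qRT-PCR normalised to ACTB GAPDH and POLR2A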
In short: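 Chemicals tested on HepaRG cells for 48 h, highest concentration 100 uM. PEG10 expression assessed by qRT-PCR relative to DMSO control.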

[3] = read-out: Nuclear factor NF-kappa-B p105 subunit (Homo sapiens) (UniProt P19838); experiment: LTEA_HepaRG_NFKB1: Life Technologies and Expression Analysis (LTEA) Assay for Nuclear Factor Kappa B Subunit 1 (NFKB1) using HepaRG (AID 2283521); conditions: mRNA level, 48 h; actives raise or lower the signal
In short: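 NFKB1 transcript was measured by TaqMan qRT-PCR on Fluidigm arrays, normalised to three housekeeping genes and fitted in both directions against 0.5% DMSO. HepaRG cells were dosed in duplicate for 48 h in serum-free induction medium, eight half-log steps from 100 uM.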

[4] = read-out: Protein phosphatase 2A (PPP2R4), PTPA (gene 5524); experiment: LTEA_HepaRG_PPP2R4: Life Technologies and Expression Analysis (LTEA) Assay for Protein phosphatase 2A (PPP2R4) using HepaRG (AID 2283522); conditions: mRNA level, 48 h; actives raise or lower the signal
In short: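 Gene-expression endpoint in HepaRG hepatic cells: 48 h treatment across eight half-log concentrations up to 100 uM in 0.5% DMSO. PPP2R4 mRNA by qRT-PCR, normalized to three endogenous control genes.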

[5] = read-out: Phosphatase and tensin (PTEN), PTEN (gene 5728); experiment: LTEA_HepaRG_PTEN: Life Technologies and Expression Analysis (LTEA) Assay for Phosphatase and tensin (PTEN) using HepaRG (AID 2283523); conditions: mRNA level, 48 h; actives raise or lower the signal
In short: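 Differentiated human HepaRG cells, plated 48 h then switched to serum-free induction medium, were exposed in duplicate for 48 h to eight half-log concentrations up to 100 uM in 0.5% DMSO. PTEN mRNA measured by TaqMan qRT-PCR, normalized to ACTB/GAPDH/POLR2A, bidirectional fit versus DMSO.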

[6] = read-out: solute carrier (SLC22A1), SLC22A1 (gene 6580); experiment: LTEA_HepaRG_SLC22A1: Life Technologies and Expression Analysis (LTEA) Assay for solute carrier (SLC22A1) using HepaRG (AID 2283524); conditions: mRNA level, 48 h; actives raise or lower the signal
In short: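 Human HepaRG cells were plated 48 h, switched to serum-free induction medium, then exposed in duplicate for 48 h to 8-point half-log series from 100 uM in 0.5% DMSO. SLC22A1 mRNA measured by qRT-PCR, normalized to ACTB/GAPDH/POLR2A, fitted bidirectionally versus DMSO.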

[7] = read-out: Pyruvate Dehydrogenase Kinase 4 (PDK4), PDK4 (gene 5166); experiment: LTEA_HepaRG_PDK4: Life Technologies and Expression Analysis (LTEA) Assay for Pyruvate Dehydrogenase Kinase 4 (PDK4) using HepaRG (AID 2283525); conditions: mRNA level, 48 h; actives raise or lower the signal
In short: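 Differentiated human HepaRG cells, pre-cultured 48 h, were exposed in duplicate for 48 h in serum-free induction medium to eight half-log concentrations up to 100 uM in 0.5% DMSO. PDK4 mRNA was quantified by qRT-PCR, normalized to ACTB, GAPDH and POLR2A, bidirectional fitting versus DMSO.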

[8] = read-out: succinate dehydrogenase complex iron sulfur subunit B (SDHB), SDHB (gene 6390); experiment: LTEA_HepaRG_SDHB: Life Technologies and Expression Analysis (LTEA) Assay for succinate dehydrogenase complex iron sulfur subunit B (SDHB) using HepaRG (AID 2283528); conditions: mRNA level, 48 h; actives raise or lower the signal
In short: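 SDHB transcript level read by TaqMan qRT-PCR, housekeeping-normalised (ACTB, GAPDH, POLR2A), after 48 h chemical treatment of plated HepaRG cells; eight concentrations top 100 uM, half-log steps, 0.5% DMSO, duplicates; fitted both directions against DMSO.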

[9] = read-out: Signal transducer and activator of transcription 3 (Homo sapiens) (UniProt P40763); experiment: LTEA_HepaRG_STAT3: Life Technologies and Expression Analysis (LTEA) Assay for Signal transducer and activator of transcription (STAT3) using HepaRG (AID 2283529); conditions: mRNA level, 48 h; actives raise or lower the signal
In short: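 Differentiated human HepaRG cells in serum-free induction medium were exposed in duplicate for 48 h to eight half-log concentrations up to 100 uM in 0.5% DMSO. STAT3 mRNA was quantified by TaqMan qRT-PCR, normalized to ACTB, GAPDH and POLR2A, and fitted bidirectionally against DMSO.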

[10] = read-out: solute carrier (SLCO1B1), SLCO1B1 (gene 10599); experiment: LTEA_HepaRG_SLCO1B1: Life Technologies and Expression Analysis (LTEA) Assay for solute carrier (SLCO1B1) using HepaRG (AID 2283530); conditions: mRNA level, 48 h; actives raise or lower the signal
In short: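 Human HepaRG cultures treated for 48 h with an eight-concentration half-log series topping at 100 uM; SLCO1B1 measured by qRT-PCR and fitted bidirectionally relative to DMSO.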

[11] = read-out: sulfotransferase 2A1 (SULT2A1), SULT2A1 (gene 6822); experiment: LTEA_HepaRG_SULT2A1: Life Technologies and Expression Analysis (LTEA) Assay for sulfotransferase 2A1 (SULT2A1) using HepaRG (AID 2283531); conditions: mRNA level, 48 h; actives raise or lower the signal
In short: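 Gene-expression endpoint in a human liver cell line: SULT2A1 mRNA change after 48 h chemical treatment, curves fitted in both directions relative to 0.5% DMSO vehicle. Concentrations spanned eight half-log steps from 100 uM.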

[12] = read-out: Transforming Growth Factor (TGFA), TGFA (gene 7039); experiment: LTEA_HepaRG_TGFA: Life Technologies and Expression Analysis (LTEA) Assay for Transforming Growth Factor (TGFA) using HepaRG (AID 2283532); conditions: mRNA level, 48 h; actives raise or lower the signal
In short: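 Differentiated human HepaRG cells, plated 48 h then switched to serum-free induction medium, were exposed in duplicate for 48 h to 8-point half-log series from 100 uM in 0.5% DMSO. TGFA mRNA measured by qRT-PCR, normalized to ACTB/GAPDH/POLR2A, bidirectional fit versus DMSO.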

[13] = read-out: Transforming Growth Factor (TGFB1), TGFB1 (gene 7040); experiment: LTEA_HepaRG_TGFB1: Life Technologies and Expression Analysis (LTEA) Assay for Transforming Growth Factor (TGFB1) Transporter using HepaRG (AID 2283533); conditions: mRNA level, 48 h; actives raise or lower the signal
In short: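 Eight-point concentration-response (max 100 uM, half-log) in HepaRG under serum-free induction conditions, 48 h. TGFB1 mRNA by qRT-PCR, housekeeping-normalized.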

[14] = read-out: TIMP1, TIMP1 (gene 7076); experiment: LTEA_HepaRG_TIMP1: Life Technologies and Expression Analysis (LTEA) Assay for TIMP1 using HepaRG (AID 2283534); conditions: mRNA level, 48 h; actives raise or lower the signal;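 further: TaqMan qRT-PCR signal normalized to ACTB GAPDH and POLR2A housekeeping genes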
In short: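 TIMP1 induction or repression in HepaRG cells after 48 h chemical exposure (eight concentrations, highest 100 uM), assessed by normalized qRT-PCR with bidirectional fitting to DMSO controls.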

[15] = read-out: Tumor necrosis factor receptor 1 (TNFRSF1A), TNFRSF1A (gene 7132); experiment: LTEA_HepaRG_TNFRSF1A: Life Technologies and Expression Analysis (LTEA) Assay for Tumor necrosis factor receptor 1 (TNFRSF1A) using HepaRG (AID 2283535); conditions: mRNA level, 48 h; actives raise or lower the signal
In short: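 Assay uses 48 h chemical treatment of differentiated HepaRG monolayers, tested in duplicate at eight concentrations from 100 uM downward in 0.5% DMSO. mRNA is normalized to ACTB, GAPDH and POLR2A, with induction or suppression fitted relative to vehicle.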

[16] = read-out: Thyroid Hormone Responsive (THRSP), THRSP (gene 7069); experiment: LTEA_HepaRG_THRSP: Life Technologies and Expression Analysis (LTEA) Assay for Thyroid Hormone Responsive (THRSP) using HepaRG (AID 2283536); conditions: mRNA level, 48 h; actives raise or lower the signal
In short: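 Differentiated human HepaRG cells were exposed in duplicate for 48 h in serum-free induction medium to eight concentrations (top 100 uM, half-log steps, 0.5% DMSO). Expression was quantified by TaqMan qRT-PCR, normalized to ACTB, GAPDH and POLR2A, with bidirectional fitting against DMSO.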

[17] = read-out: UDP glucuronosyltransferase (UGT1A6), UGT1A6 (gene 54578); experiment: LTEA_HepaRG_UGT1A6: Life Technologies and Expression Analysis (LTEA) Assay for UDP glucuronosyltransferase (UGT1A6) using HepaRG (AID 2283539); conditions: mRNA level, 48 h; actives raise or lower the signal
In short: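 Measures mRNA change in HepaRG hepatic cells exposed 48 h to chemicals (eight-point, maximum 100 uM, 0.5% DMSO vehicle) in serum-free induction medium. Expression normalized to endogenous controls; DMSO served as negative control and baseline.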

[18] = read-out: X-box binding protein 1 (XBP1), XBP1 (gene 7494); experiment: LTEA_HepaRG_XBP1: Life Technologies and Expression Analysis (LTEA) Assay for X-box binding protein 1 (XBP1) using HepaRG (AID 2283540); conditions: mRNA level, 48 h; actives raise or lower the signal
In short: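 Eight concentrations (half-log, highest 100 uM, 0.5% DMSO) tested in duplicate on HepaRG cells over 48 h in serum-free induction medium; qRT-PCR of XBP1 normalised to ACTB, GAPDH, POLR2A.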

[19] = LTEA_HepaRG_LDH_cytotoxicity: Cytotoxicity Assessment in the Life Technologies and Expression Analysis (LTEA) Assay (AID 2283563; active means hit-call score of the fitted dose curve at least 0.9, where 1 is the maximum;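 on AC50: LDH activity released into spent culture medium as a marker of cell death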)
In short: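 Spent-medium LDH after 48 h chemical exposure of HepaRG cells in serum-free induction medium; eight concentrations, half-log dilutions from 100 uM, duplicate wells, fitted upward relative to 0.5% DMSO.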

[20] = ATG_XTT_Cytotoxicity: Cytotoxicity Assessment in the Attagene TRANS-FACTORIAL HepG2 Assay (AID 2283584; active means hit-call score of the fitted dose curve at least 0.9, where 1 is the maximum;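 on AC50: XTT signal for cell number as viability in transfected HepG2 cells; cells exposed to compound for 24 h before reading; active means loss of viability signal versus DMSO baseline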)
In short: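 24 h chemical exposure of reporter-transfected HepG2; XTT signal loss vs DMSO indicates cytotoxicity.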

Measured: AC50

Sequence of Signal transducer and activator of transcription 3 (Homo sapiens) (P40763 whole entry, looked up): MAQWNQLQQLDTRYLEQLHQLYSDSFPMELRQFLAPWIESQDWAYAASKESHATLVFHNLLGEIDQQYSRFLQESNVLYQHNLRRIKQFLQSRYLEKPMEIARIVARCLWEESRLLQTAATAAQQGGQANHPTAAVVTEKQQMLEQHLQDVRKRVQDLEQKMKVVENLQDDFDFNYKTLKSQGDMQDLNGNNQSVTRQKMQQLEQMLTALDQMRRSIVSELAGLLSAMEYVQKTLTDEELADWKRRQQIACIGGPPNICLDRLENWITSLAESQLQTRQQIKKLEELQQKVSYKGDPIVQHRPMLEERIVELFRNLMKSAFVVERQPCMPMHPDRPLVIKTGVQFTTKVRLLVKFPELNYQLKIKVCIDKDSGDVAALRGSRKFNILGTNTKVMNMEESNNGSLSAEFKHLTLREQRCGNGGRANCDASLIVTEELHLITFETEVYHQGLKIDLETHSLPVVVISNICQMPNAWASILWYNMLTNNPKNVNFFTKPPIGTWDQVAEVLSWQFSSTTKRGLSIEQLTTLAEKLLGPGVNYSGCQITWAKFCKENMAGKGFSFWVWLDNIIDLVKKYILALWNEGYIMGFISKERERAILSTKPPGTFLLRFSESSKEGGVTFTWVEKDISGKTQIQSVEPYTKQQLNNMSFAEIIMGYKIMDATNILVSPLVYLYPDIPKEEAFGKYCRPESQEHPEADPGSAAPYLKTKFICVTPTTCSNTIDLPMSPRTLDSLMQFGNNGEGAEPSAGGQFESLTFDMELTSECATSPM
Sequence of Nuclear factor NF-kappa-B p105 subunit (Homo sapiens) (P19838 whole entry, looked up): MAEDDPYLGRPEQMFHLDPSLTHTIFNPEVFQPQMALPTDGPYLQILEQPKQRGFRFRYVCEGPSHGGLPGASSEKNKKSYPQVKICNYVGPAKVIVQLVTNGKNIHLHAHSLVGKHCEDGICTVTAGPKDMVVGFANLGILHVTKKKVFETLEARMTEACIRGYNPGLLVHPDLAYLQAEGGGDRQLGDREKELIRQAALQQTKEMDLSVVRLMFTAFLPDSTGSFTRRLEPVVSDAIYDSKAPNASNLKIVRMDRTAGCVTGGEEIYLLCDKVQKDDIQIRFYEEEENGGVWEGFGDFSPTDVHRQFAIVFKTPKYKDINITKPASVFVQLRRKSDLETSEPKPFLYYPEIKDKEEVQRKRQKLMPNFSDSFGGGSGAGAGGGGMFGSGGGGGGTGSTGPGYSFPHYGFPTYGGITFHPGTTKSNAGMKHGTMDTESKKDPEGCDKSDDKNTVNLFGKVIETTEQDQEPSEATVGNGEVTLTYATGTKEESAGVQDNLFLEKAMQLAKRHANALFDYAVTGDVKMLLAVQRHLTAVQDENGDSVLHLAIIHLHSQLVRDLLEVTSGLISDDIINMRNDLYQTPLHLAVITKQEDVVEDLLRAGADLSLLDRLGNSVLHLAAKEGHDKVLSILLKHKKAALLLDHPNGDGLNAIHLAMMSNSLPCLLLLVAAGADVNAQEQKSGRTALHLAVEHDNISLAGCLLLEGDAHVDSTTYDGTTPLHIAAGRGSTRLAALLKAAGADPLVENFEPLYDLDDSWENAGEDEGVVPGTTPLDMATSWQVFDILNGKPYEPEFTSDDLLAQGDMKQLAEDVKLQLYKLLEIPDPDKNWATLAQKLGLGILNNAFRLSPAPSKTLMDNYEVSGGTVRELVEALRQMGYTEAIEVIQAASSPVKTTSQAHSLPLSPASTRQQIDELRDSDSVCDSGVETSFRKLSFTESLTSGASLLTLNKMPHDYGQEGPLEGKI

CCN1CCC2(CC1)COc1cc3c(cc12)N(C(=O)c1ccc(-c2ccc(-c4nnc(C)o4)cc2C)cc1)CC3
active: [1] 46.8 µM | [2] 15.6 µM | [3] 46.8 µM | [4] 21.8 µM | [5] 22.7 µM | [6] 22.9 µM | [7] 28.4 µM | [8] 24.8 µM | [9] 13.7 µM | [11] 75.3 µM | [12] 83.8 µM | [13] 29 µM | [15] 21.6 µM | [16] 46.8 µM | [17] 15.4 µM | [18] 27.4 µM | [19] 24.6 µM
inactive: [10] | [14]

C=C(C)C(=O)[O][Sn]([CH2]CCC)([CH2]CCC)[CH2]CCC
active: [3] 94.9 µM | [5] 15.8 µM | [6] 2.7 µM | [7] 1.18 µM | [8] 94.1 µM | [10] 2.57 µM | [11] 76.9 µM | [12] 2.42 µM | [13] 2.44 µM | [16] 0.381 µM | [17] 2.63 µM | [19] 4.2 µM | [20] 2.32 µM
inactive: [1] | [2] | [4] | [9] | [14] | [15] | [18]

CCOC(=O)CP(=O)(OCC)OCC
inactive: [20]

ClC1(Cl)C2(Cl)C3(Cl)C4(Cl)C(Cl)(Cl)C5(Cl)C3(Cl)C1(Cl)C5(Cl)C24Cl (centres undefined)
active: [7] 16.8 µM
not listed: [3]
inactive: all other assays above

O=C(O)C(F)(F)C(F)(F)C(F)(F)C(F)(F)C(F)(F)C(F)(F)F
active: [7] 35.6 µM
inactive: all other assays above
